Compound activity: PubChem, Broad Institute
A selection: hits, their analogues and other compounds. The true share with any hit is near 2.4%.
Myc binder: binders of human c-Myc. P01106. small molecule microarray, His-c-Myc binding, anti-His fluorescence. calls only. actives 1.5% (n = 17,000);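 active = spot fluorescence over background with P-value below 7% in all four replicate spots, showing protein binding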
Target sequence (P01106 whole entry, looked up): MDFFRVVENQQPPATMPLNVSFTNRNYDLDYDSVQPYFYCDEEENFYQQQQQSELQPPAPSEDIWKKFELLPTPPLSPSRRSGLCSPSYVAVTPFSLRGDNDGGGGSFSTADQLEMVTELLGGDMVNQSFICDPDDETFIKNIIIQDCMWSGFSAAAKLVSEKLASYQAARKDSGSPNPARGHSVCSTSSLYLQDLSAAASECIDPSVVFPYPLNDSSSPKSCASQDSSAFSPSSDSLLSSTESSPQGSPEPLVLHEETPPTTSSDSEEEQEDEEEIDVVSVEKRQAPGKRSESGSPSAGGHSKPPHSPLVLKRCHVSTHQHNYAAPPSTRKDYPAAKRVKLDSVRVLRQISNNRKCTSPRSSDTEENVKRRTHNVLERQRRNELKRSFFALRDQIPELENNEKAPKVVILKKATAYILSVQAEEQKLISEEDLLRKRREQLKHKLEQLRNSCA
NFkB binder: NF-kappa-B p105 (human) binding; Small molecule microarray, anti-His fluorescence binding; calls only; actives 1.3% (n = 17,000); AID 624139;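 active = spot fluorescence over background significantly raised, with a chance value under 7% in all four replicate spots of the compound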;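 also: probe protein is his-tagged human p50 processed subunit at 1 µg/ml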
STAT3 binder: binders of human STAT3; P40763; Small molecule microarray, His-STAT3 binding, anti-His fluorescence; calls only; actives 0.2% (n = 17,000); AID 624138;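 active = compounds whose four printed spots each show fluorescence over background unusually high for their array block, chance value under 7%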
mut p53 SMM: binders of human mutant p53; calls only; AID 624136; actives 0.4% (n = 17,000); small molecule microarray binding, anti-GST fluorescence;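 active = compounds whose four printed spots each glow above background more than chance allows, each with a p-value under 7%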
Large screens that a line does not name were inactive.

C=C1CCC2(C(=O)OC3OC(CO)C(O)C(O)C3OC3OCC(O)C(O)C3O)CCC3(C)C(=CCC4C5(C)CCC(OC6OC(CO)C(O)C(O)C6O)C(C)(CO)C5CCC43C)C2C1 (stereo not given)	none
O=C1O[C@@H](c2ccccc2)[C@@H](c2ccccc2)N2[C@@H](c3ccc(O)cc3)[C@]3(C(=O)Nc4ccc(C#CC5(O)CCCCCC5)cc43)[C@@H](C(=O)N3CCCCCCC3)[C@H]12	STAT3 binder active
C[C@@H]1CCCCO[C@@H](CN(C)S(=O)(=O)c2ccccc2)[C@H](C)CN([C@H](C)CO)C(=O)c2cc(N(C)C)ccc2O1	none
COc1ccc(Cl)cc1NC(=S)NCCCN1CCCC1=O	Myc binder active
C[C@@H]1CCCCO[C@H](CN(C)C(=O)CCC(F)(F)F)[C@@H](C)CN([C@H](C)CO)C(=O)c2cc(NS(=O)(=O)c3cccs3)ccc2O1	none
C[C@@H]1O[C@@H](O[C@@H]2[C@@H](O)[C@H](O)[C@@H](CO)O[C@H]2c2c(O)cc3oc(-c4ccc(O)cc4)cc(=O)c3c2O)[C@H](O)[C@H](O)[C@H]1O	none
COCCOC(=O)N1C(=O)[C@@]2(c3cc(C#CCC(C(=O)OC)C(=O)OC)ccc31)[C@H](c1ccc(OCCO)cc1)N1[C@H](c3ccccc3)[C@H](c3ccccc3)OC(=O)[C@H]1[C@@H]2C(=O)N1CCN(c2ncccn2)CC1	NFkB binder active
CCOC(=O)CSc1nnc2c3ccccc3n(C)c2n1	none
COC1CC(OC2CCC3(C)C(CCC4(O)C3CC(OC(=O)c3ccccc3)C3(C)C(O)(C(C)=O)CCC43O)C2)OC(C)C1OC1CC(OC)C(OC2OC(C)C(OC3OC(CO)C(O)C(O)C3O)C(OC)C2O)C(C)O1 (stereo not given)	Myc binder active, NFkB binder active
c1ccc(Cn2c(SCc3nc4ccccc4[nH]3)nc3ccccc32)cc1	none
COc1ccc(C#Cc2ccc3c(c2)[C@]2(C(=O)N3)[C@H](C(=O)N3CCc4cc(OC)c(OC)cc4C3)[C@H]3C(=O)O[C@H](c4ccccc4)[C@H](c4ccccc4)N3[C@@H]2c2ccccc2OCCO)cc1	none
C[C@@H]1CN([C@H](C)CO)C(=O)Cc2cc(NS(=O)(=O)c3ccc(Cl)cc3)ccc2O[C@H]1CN(C)S(=O)(=O)c1ccc(Cl)cc1	none
CN(C)CCCNc1oc(-c2ccccc2F)nc1C#N	Myc binder active
Cc1cccc(NC(=O)COc2ccc3c(=O)c(-c4ccccc4)coc3c2)c1C	none
CS(=O)(=O)N(CC(=O)O)c1ccc(C23CC4CC(CC(C4)C2)C3)cc1	Myc binder active
C[C@@H]1CN([C@@H](C)CO)C(=O)Cc2cc(NC(=O)C3CC3)ccc2O[C@@H]1CN(C)Cc1ccncc1	none
Cc1nn(C(=O)Cn2nc([N+](=O)[O-])cc2C)c(C)c1Cl	Myc binder active
c1ccc2c(c1)[nH]c1nc(SCCN3CCCCC3)nnc12	Myc binder active
C[C@@H]1CN([C@H](C)CO)C(=O)c2cccc(NC(=O)Nc3ccc(C(F)(F)F)cc3)c2O[C@H]1CN(C)C(=O)NC1CCCCC1	Myc binder active, NFkB binder active, STAT3 binder active
C[C@@H]1CN([C@H](C)CO)C(=O)c2cc(NS(=O)(=O)c3cn(C)cn3)ccc2O[C@@H]1CN(C)C(=O)Nc1ccc(F)cc1	none
C[C@@H]1CN([C@H](C)CO)C(=O)c2cccc(NC(=O)NC3CCCCC3)c2O[C@@H]1CN(C)C(=O)Nc1ccc(F)cc1	none
O=C1O[C@H](c2ccccc2)[C@H](c2ccccc2)N2[C@H]1[C@@H](C(=O)N1CCCCCCC1)[C@]1(C(=O)Nc3ccccc31)[C@H]2c1ccc(OCCO)cc1	Myc binder active, NFkB binder active, mut p53 SMM active
C[C@@H]1CCCCO[C@@H](CN(C)C(=O)Cc2ccccc2)[C@H](C)CN([C@H](C)CO)C(=O)c2cc(NC(=O)Nc3ccc(F)cc3)ccc2O1	none
C[C@@H]1CCCCO[C@@H](CN(C)C(=O)Nc2cccc3ccccc23)[C@H](C)CN([C@H](C)CO)C(=O)c2cc(NC(=O)Nc3ccc(F)cc3)ccc2O1	Myc binder active, NFkB binder active
C[C@@H]1CN([C@@H](C)CO)C(=O)c2cccc(NC(=O)Nc3ccc(C(F)(F)F)cc3)c2O[C@@H]1CN(C)CC1CC1	none
COC(=O)[C@]1(Cc2ccccc2)N=C(c2ccc(OCCCO)cc2)O[C@@H]1c1ccccc1N=[N+]=[N-]	NFkB binder active, mut p53 SMM active
O=C1N(CCS(=O)(=O)c2ccccc2)Cc2ccccc2[C@H]2OC(c3ccc(OCCCO)cc3)=N[C@@]12Cc1ccccc1	none
COc1ccc(S(=O)(=O)N(C)C[C@H]2Oc3c(NC(=O)c4cc(C)nn4C)cccc3C(=O)N([C@@H](C)CO)C[C@H]2C)cc1	none
O=C(Cn1nnc2sc3c(c2c1=O)CCCC3)NCc1ccco1	Myc binder active
C[C@@H]1CN([C@H](C)CO)C(=O)c2cccc(NC(=O)NC3CCCCC3)c2O[C@@H]1CN(C)C(=O)Nc1ccc(C(F)(F)F)cc1	none
C/C(=C/c1ccc(C(=O)O)cc1)c1ccc2c(c1)C(C)(C)CCC2(C)C	none
C[C@@H]1CN([C@H](C)CO)C(=O)c2cccc(NC(=O)Nc3ccc(C(F)(F)F)cc3)c2O[C@H]1CN(C)CC1CC1	STAT3 binder active
O=C(NCc1ccccc1)[C@@]1(Cc2ccccc2)N=C(c2ccc(OCCCO)cc2)O[C@H]1c1ccccc1	mut p53 SMM active
NC(=O)NCC#Cc1ccc2c(c1)[C@]1(C(=O)N2)[C@H](C(=O)N2CCCCCCC2)[C@H]2C(=O)O[C@H](c3ccccc3)[C@H](c3ccccc3)N2[C@@H]1c1ccccc1OCCO	Myc binder active, mut p53 SMM active
CC(C)C1CCC2(C)CCC(O)C(C)(O)C2C1OC(=O)/C=C/c1ccccc1 (stereo not given)	none
COc1ccc(S(=O)(=O)N(C)CC(=O)Nc2c(C)cc(C)cc2C)cc1	none
Cc1noc(C)c1NC(=O)Nc1ccc2c(c1)C(=O)N([C@@H](C)CO)C[C@@H](C)[C@@H](CN(C)C(=O)C1CCCCC1)OCCCC[C@@H](C)O2	STAT3 binder active
C[C@@H]1CCCCO[C@@H](CN(C)C(=O)CCC(F)(F)F)[C@H](C)CN([C@@H](C)CO)C(=O)c2cc(NS(=O)(=O)c3ccccc3)ccc2O1	Myc binder active, NFkB binder active
CC(C)NC(=O)Nc1ccc2c(c1)C(=O)N([C@H](C)CO)C[C@@H](C)[C@H](CN(C)Cc1ccccc1)OCCCC[C@H](C)O2	none
C[C@@H]1CN([C@@H](C)CO)C(=O)Cc2cc(NS(=O)(=O)c3ccc(Cl)cc3)ccc2O[C@@H]1CN(C)C(=O)Nc1ccc(F)cc1	Myc binder active, NFkB binder active
COc1ccc(S(=O)(=O)Nc2cccc3c2O[C@H](CN(C)Cc2ccc(C(F)(F)F)cc2)[C@@H](C)CN([C@@H](C)CO)C3=O)cc1	none
Cc1ccc(S(=O)(=O)N(C)C[C@H]2OCCCC[C@H](C)Oc3ccc(NC(=O)NC4CCCCC4)cc3C(=O)N([C@H](C)CO)C[C@H]2C)cc1	Myc binder active, mut p53 SMM active
C[C@@H]1CN([C@H](C)CO)C(=O)c2cccc(NC(=O)c3ccncc3)c2O[C@H]1CN(C)C(=O)Nc1ccc(C(F)(F)F)cc1	none
